A short description of the assay: NCI Yeast Anticancer Drug Screen. Data for the bub3 strain (AID 167). Particulars: S. cerevisiae bub3 mutant strain, stronger effect = higher value. The method, then: Growth inhibition of yeast strains with defined genetic alterations is measured as a screen for potential anti-cancer activity. Selected strains with alterations in DNA damage repair or cell cycle control were exposed to compounds and growth inhibition was measured relative to vehicle treated controls. The strain used in this assay is bub3

Setting [1] is: at 5.0 µM (retest, dose inferred, filed as 0.5).
The mark [2] stands for this setting: at 50.0 µM (retest, dose inferred, filed as 5.0).

Five molecules from PubChem BioAssay (NCI) can be followed below.

This is part of a sample that, as a whole, favours compounds with a hit. Of some 79,000 tested, about 15% had one in any assay. Values without a mark were called inactive. Active and inactive are the calls of the source. No stated cut-off is given here; in the data, active means growth inhibition above about 70%; inactive means the rest.

`CCOC(=O)C(C(=O)OCC)=P(c1ccccc1)(c1ccccc1)c1ccccc1`: the growth inhibition runs as follows: (at 1.2 µM) -1%; (at 3.7 µM) 1%; under setting [1], -3%; (at 11.0 µM) 1%; (at 33.0 µM) -3%; under setting [2], 19%. The growth inhibition by setting is: (at 50.0 µM) 5%; (at 100.0 µM) 93% (active).
With `CC(C)CCCC(C)C1CCC2C3CCC4=CC(=O)/C(=C\O)CC4(C)C3CCC12C` (stereo not given), the growth inhibition by setting is: (at 1.2 µM) 4%; (at 3.7 µM) -1%; under setting [1], 6%; (at 11.0 µM) -10%; (at 33.0 µM) -9%; under setting [2], 54%. Besides, the growth inhibition by setting is: (at 50.0 µM) 47.8%; (at 100.0 µM) 21%.
As to `Cc1ccc(NCCNCCO)c2c(=O)c3cc(O)ccc3sc12`, the growth inhibition (at 1.2 µM) is -24%; the growth inhibition (at 3.7 µM) was 0%; the growth inhibition under setting [1] is 18%; the growth inhibition (at 11.0 µM) is 0%; the growth inhibition (at 33.0 µM) is -2%; the growth inhibition under setting [2] is 99% (active). Also, the growth inhibition (at 50.0 µM) is 89.2% (active) and the growth inhibition (at 100.0 µM) was 96% (active).
In the case of `COc1ccc(NC(=O)CC2SC(=Nc3ccccc3C)NC2=O)c([N+](=O)[O-])c1` (stereo not given), the growth inhibition (at 1.2 µM) is 2%; the growth inhibition (at 3.7 µM) is -1%; the growth inhibition under setting [1] is -8%; the growth inhibition (at 11.0 µM) was -5%; the growth inhibition (at 33.0 µM) is 6%; the growth inhibition under setting [2] was 71% (active). Further, the growth inhibition was 34.7% (at 50.0 µM) and 97% (active) (at 100.0 µM).
Consider `CC[N+]1(C)CCC(O)(c2ccc(OC)cc2)C(C(=O)c2ccc(OC)cc2)C1` (stereo not given), for which the growth inhibition runs as follows: (at 1.2 µM) -49%; (at 3.7 µM) -42%; under setting [1], 35%; (at 11.0 µM) -61%; (at 33.0 µM) -52%; under setting [2], 91% (active). Besides, the growth inhibition by setting is: (at 50.0 µM) 8.55%; (at 100.0 µM) -68%.
